# Most compounds without a hit are left out; they make up all but 0.95% or so of the library.
# RE007 growth inh = less growth of the S. pombe RE007 Vpr strain; S. pombe RE007 Vpr strain, BacTiter-Glo ATP luminescence, 24 h; Potency, µM (highest dose often 92.2 µM), for the others: at the highest dose activity change, negative = less growth, hits mostly inhibitors; 360,000 tested, 0.21% active; AID 651644; active = well fitted falling curve with a large enough effect; inconclusive = small, poorly fitted or top-dose-only effect; inactive = no such curve, though single readings can be large or run the other way; note: nearly all actives have a fitted effect of over 50% in size
#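 Fission yeast strain RE007, carrying one chromosomally integrated HIV-1 vpr copy, was seeded at OD 0.01 in PMG+AL medium with 23 nL pinned compound. After 24 h at 30 °C and 99% humidity, viability was read by BacTiter-Glo luminescence.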
# Giardia FBPA inh = inhibitors of Giardia lamblia fructose-1,6-bisphosphate aldolase | A8B2U2 | purified Giardia FBPA | Potency, µM (titrated, usually from 59.6 µM), for the others: top-dose activity, negative = inhibition, most hits filed as inhibitors | 290,000 tested, 0.71% active | AID 2451; note: nearly all actives have a fitted effect of over 55% in size
# Target sequence (A8B2U2 whole entry, looked up): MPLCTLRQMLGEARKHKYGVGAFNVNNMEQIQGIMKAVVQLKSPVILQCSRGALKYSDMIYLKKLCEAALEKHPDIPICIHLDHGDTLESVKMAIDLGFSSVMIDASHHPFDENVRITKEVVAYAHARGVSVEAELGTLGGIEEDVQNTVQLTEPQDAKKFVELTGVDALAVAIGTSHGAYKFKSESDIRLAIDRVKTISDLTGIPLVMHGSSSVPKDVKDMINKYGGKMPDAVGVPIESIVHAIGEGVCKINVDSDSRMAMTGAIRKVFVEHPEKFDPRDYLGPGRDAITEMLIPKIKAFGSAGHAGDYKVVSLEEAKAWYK
#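 40 nM FBPA preincubated 10 min at RT with compound (up to 57.5 uM final), then substrate plus GAPDH/TPI/NAD/arsenate coupling and diaphorase/resazurin added. Fluorescence read after 20 min at RT, 525/598 nm.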
# Tb PYK inh = blocks Trypanosoma brucei pyruvate kinase | AID 624173 | TbPYK enzyme, Kinase-Glo Plus ATP luminescence, 45 min | Q57TT1 | Potency, µM (highest dose often 76.8 µM), without a hit: at the highest dose activity, negative = inhibition, usual class: inhibitors | 410,000 tested, 0.12% active; note: nearly all actives have a fitted effect of over 50% in size
#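 Screened from lowest to highest concentration, compounds were pinned into TbPYK/substrate mixtures, and ADP (130 uM final) was added. Plates sat at room temperature for 45 min prior to Kinase-Glo Plus detection by luminescence.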
# LmPK inhibitor = inhibitors of Leishmania mexicana pyruvate kinase; Q27686; 290,000 tested, 0.37% active; Potency, µM (top dose mostly 57.5 µM), without a hit: at the highest dose activity change, negative = inhibition, usual class: inhibitors; purified LmPK, Kinase-Glo ATP luminescence, 1 h
#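 qHTS format; LmPK 0.1 nM; substrates PEP 0.5 mM and ADP 0.1 mM. One-hour room-temperature incubation, then coupled luciferase luminescence; 0.5 nM enzyme wells mark activation.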
# * = called active by the depositor; u = inconclusive; x = no result given; [ ] = remark or other dose. Unless noted, calls come from the whole dose curve; as a rule, active = well fitted curve in the direction sought with a large enough effect; inconclusive = small, poorly fitted or top-dose-only effect, or another doubt; inactive = no such curve, though single readings can be large; an effect the other way counts as inactive or inconclusive. % is set by controls: 0 for no effect and ±100 for the full control effect; potency is the fitted concentration of half-maximal effect.
SMILES,RE007 growth inh,Giardia FBPA inh,Tb PYK inh,LmPK inhibitor
COc1cccc(N2C(=O)CC(N3CCC(c4nc5ccccc5[nH]4)CC3)C2=O)c1 (stereo unspecified),35.5µM*,10.9%,-6.4%,-3.7%
CCOC(=O)N1CCN(C(=O)C2CCN(C(=O)c3ccccc3C)CC2)CC1,u,x,7.94µM*,x
CN(C)N1C(N)=C(C#N)C(c2cccs2)C2=C1CC(C)(C)CC2=O (stereo unspecified),17.0%,17.7µM*,0.2%,-0.1%
CCOc1ccc(-c2ccc(SC)nn2)cc1,u,-0.7%,u,5.01µM*
CCc1nc(-c2ccccc2)c2ccccn12,11.2%,4.46µM*,-6.6%,13.7%[11.5 µM]
Cc1c(C2(O)CCCCC2)[nH]c2ccc(C(F)(F)F)cc12,39.8µM*,x,3.7%,x
NN1C(=O)/C(=C\c2ccco2)SC1=S,u,6.29µM*,-8.2%,8.3%
CC(=O)OC[C@]12CCC(C)=C[C@H]1O[C@@H]1[C@H](O)[C@@H](OC(C)=O)[C@@]2(C)[C@]12CO2,3.16µM*,0.0%,3.6%,0.0%
O=C(Nc1ccc(Cl)cn1)c1ccccc1F,-8.1%,2.5%,-7.5%,22.4µM*
N#Cc1c(-c2cccnc2)c2c([nH]c1=S)CCCC2,15.1%,-23.2%,u,22.3%
CC12CC3(C)CC(C)(C1)CC(C(=O)NC1=NCCS1)(C2)C3,25.1µM*,x,0.7%,x
C[C@@]1(C(=O)O)NCCc2cc(O)c(O)cc21,x,12.6µM*,x,x
O=C(NC1=NCCS1)C12CC3CC(C1)CC(C(=O)NC1=NCCS1)(C3)C2,-16.6%,-3.0%,-14.1%,-2.3%
COc1cccc(Cn2c(=O)c(-c3cc(F)cc(F)c3)nc3cnc(N4CCNCC4)nc32)c1,x,6.3%,x,x
COc1ccc(-c2cc3ncc(-c4ccccc4)c(N)n3n2)cc1,-25.9%,-8.1%,-6.4%,15.8µM*
Cc1ccc2c(c1)C(=C(C#N)C#N)C(=O)N2CCN1CCCCC1,-23.0%,u,-10.5%,5.2%
Cc1nc2nc(-c3ccc(Cl)cc3)cn2nc1C,-13.5%,2.4%,-3.0%,u
COc1ccc(N2C(=O)CC(N3CCC(n4c(=O)[nH]c5ccccc54)CC3)C2=O)cc1 (stereo unspecified),28.2µM*,1.4%,0.4%,0.3%
COC(=O)c1c(-c2ccc(Cl)cc2)noc1N1CCN(c2ccc(F)cc2)CC1,x,x,-4.9%,x
OC[C@@H](O)CN1CCN(c2ccccc2)CC1,x,4.8%[21.7 µM],x,x
O=C(OCC1OC(OC(=O)c2cc(O)c(O)c(OC(=O)c3cc(O)c(O)c(O)c3)c2)[C@@H](OC(=O)c2cc(O)c(O)c(OC(=O)c3cc(O)c(O)c(O)c3)c2)C(OC(=O)c2cc(O)c(O)c(OC(=O)c3cc(O)c(O)c(O)c3)c2)C1OC(=O)c1cc(O)c(O)c(OC(=O)c2cc(O)c(O)c(O)c2)c1)c1cc(O)c(O)c(OC(=O)c2cc(O)c(O)c(O)c2)c1 (stereo partly specified),x,3.54µM*,u,x
Cc1cc(C=c2sc3nc4ccccc4n3c2=O)c(C)n1-c1ccccc1,x,x,0.0%,x
CCCCCC/C=C/c1ccc(C2C3C=CCC(C)C3C(=O)N2Cc2ccccc2)c(F)c1 (stereo unspecified),x,2.6%,x,x
Oc1ccc(N=Cc2ccc(O)c(O)c2)cc1,-8.5%,1.58µM*,u,-12.7%
O=c1oc2cc(O)ccc2cc1-c1nc2c(s1)CCc1ccccc1-2,0.6%,u,-8.7%,4.1%
SMILES,RE007 growth inh,Giardia FBPA inh,Tb PYK inh,LmPK inhibitor
C=C(C)C1COc2cc3oc(=O)ccc3cc2O1 (stereo unspecified),x,0.1%,x,x
O=C1C(Cl)=C(N2CCCCC2)C(=O)C(Cl)=C1c1cnc(N2CCCCC2)s1,-25.5%,7.06µM*,u,20µM*
O=C(Oc1cccc2cccnc12)c1ccc(N2C(=O)C3C4CCC(C4)C3C2=O)cc1 (stereo unspecified),u,-16.1%,2.9%,0.7%
O=S(=O)(c1cccc(-c2n[nH]c(=S)n2C2CCCC2)c1)N1CCOCC1,0.7%,-2.5%,6.31µM*,7.5%[11.5 µM]
COc1ccc(/C=N/Nc2nncn2N)cc1Br,u,u,-7.6%,0.2%
O=C(O)c1cc(Oc2ccc([N+](=O)[O-])cc2)cc(Oc2ccc([N+](=O)[O-])cc2)c1,x,20.3%,x,x
Cc1ccc(OC2=NS(=O)(=O)c3ccccc32)cc1,2.2%[3.69 µM],3.2%,x,4.0%
CCCCc1c(-c2ccccc2)ncn1CCc1ccccc1OC,-29.6%,x,-2.6%,x
CCCCn1c(NC(=O)c2ccco2)c(C(=O)OCC)c2nc3ccccc3nc21,-6.6%,5µM*,-11.0%,1.3%
CC(C)(C)C(=O)NC1=NCCS1,7.2%,-2.4%,-0.6%,-3.7%
N#Cc1cnc2cc(-c3ccccc3)nn2c1N,4.3%,3.5%,-3.2%,-7.7%
Cc1cn(C2OC(COC(=O)c3ccccc3)C(OC(=O)c3ccccc3)C2OC(=O)c2ccccc2)c(=O)[nH]c1=O (stereo unspecified),3.7%,3.6%,3.3%,1.0%
c1ccc(-c2ccc(C(c3ccccc3)n3ccnc3)cc2)cc1 (stereo unspecified),-7.0%,u,8.0%,10.6%
CC(=O)OC[C@H]1O[C@@H](O/N=C2/[C@H]3O[C@@H]3[C@@H](O)[C@H]3[C@H]2CCn2c(=O)n(-c4ccccc4)c(=O)n23)[C@H](OC(C)=O)[C@@H](OC(C)=O)[C@@H]1OC(C)=O,x,-0.8%[12.9 µM],x,x
O=C(Oc1cccc2cccnc12)c1cccc(N2C(=O)C3C4CCC(C4)C3C2=O)c1 (stereo unspecified),15.8µM*,-20.3%,u,1.0%
Cc1ccc2c(c1)C(=C(C#N)C#N)C(=O)N2CCN1CCOCC1,-9.0%,3.15µM*,1.0%,-4.3%
CC(=O)OC[C@@H]1O[C@@H](O/N=C2/C[C@@H](O)[C@@H](O)[C@@H]3[C@@H]4C(=O)N(C5CCCCC5)C(=O)[C@H]4CC[C@@H]23)[C@H](OC(C)=O)[C@H](OC(C)=O)[C@@H]1OC(C)=O,x,0.6%[12.9 µM],x,x
Cc1nc2nc(-c3cccs3)cn2nc1C,u,-16.8%,-13.6%,28.2µM*
Fc1ccc(C(c2ccc(F)cc2)N2CCN(CC=Cc3ccccc3)CC2)cc1,x,x,-5.7%,x
N#Cc1c(-c2ccco2)c2c([nH]c1=S)CCCC2,7.7%,u,17.8µM*,3.2%
COC(=O)NC(/C(C(=O)OC)=C(\C)NCc1ccccc1)c1cccs1 (stereo unspecified),x,-1.6%[12.9 µM],x,x
CCCCc1cc2c(cn1)=C(OC(=O)CCC(=O)OC)C(C)(OC(=O)CC)C(=O)C=2 (stereo unspecified),x,-0.2%[12.9 µM],x,-7.1%[11.5 µM]
CCCCC(CC(O)COCCC)c1n[nH]c(=S)n1-c1ccccc1 (stereo unspecified),24.4%,-13.6%,11.2µM*,u
c1ccc(-c2nnc(NC3=NCCC3)o2)cc1,-19.0%,2.6%,-11.0%,20µM*
c1ccc(-c2ccc(-n3ccnc3)cc2)cc1,28.2µM*,-6.4%,-7.2%,-6.0%
Cc1cccc(N2C(=O)CC(N3CCC(c4nc5ccccc5[nH]4)CC3)C2=O)c1 (stereo unspecified),28.2µM*,3.2%,-0.3%,-9.5%
O=C(Nc1ccccc1)Nc1nnc(-c2ccccc2)o1,0.0%,-3.8%,-17.1%,-7.2%
